Test results as given in PubChem BioAssay (NCI).
This is part of a sample that, as a whole, favours compounds with a hit. Of some 83,000 tested, about 20% had one in any assay.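 Each cell line was grown in a 96-well plate and treated with one concentration of compound for 48 hours. Values below 10 were considered active.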 Unmarked numbers belong to inactive results. The source made the active and inactive calls.

Tests used:
Assay in all cases: NCI-60 one-dose screen, 48 h (100 = growth as untreated, 0 = no growth, -100 = all killed)
Conditions in all cases: 10 µM
T-47D breast = tested on: T-47D breast
BT-549 breast = tested on: BT-549 breast
MDA-MB-435 melanoma = tested on: MDA-MB-435 melanoma
SW-620 colon = tested on: SW-620 colon
MCF7 breast = tested on: MCF7 breast
HCT-116 colon = tested on: HCT-116 colon
HCC-2998 colon = tested on: HCC-2998 colon
KM12 colon = tested on: KM12 colon

Row | SMILES | growth (T-47D breast) | growth (BT-549 breast) | growth (MDA-MB-435 melanoma) | growth (SW-620 colon) | growth (MCF7 breast) | growth (HCT-116 colon) | growth (HCC-2998 colon) | growth (KM12 colon)
1 | COc1ccc(-c2ccc(-c3ccc(C(=N)N)c(F)c3)s2)cc1 | -64% (active) | -91.7% (active) | -79.5% (active) | -91% (active) | -70.6% (active) | -82.6% (active) | -83.9% (active) | 
2 | O=CNc1c(Cl)cc2c(c1Cl)Cc1cc([N+](=O)[O-])ccc1-2 | 30.6% | 95.8% | 2.37% (active) | 41.4% | 15.3% | 6.23% (active) | 92.5% | 25.6%
3 | Cc1nn2c(/C=C3/C(=O)Nc4ccc(Cl)cc43)c(-c3ccccc3)nc2s1 | -1.58% (active) | 48.8% | 44.4% | 44.2% | 38.5% | 7.12% (active) | 102% | 59.1%
4 | CCOc1ccc(-n2cc(-c3ccc(N(C)C)cc3)[n+]3c2CCCCC3)cc1 | 0.571% (active) | -1.7% (active) | 15.1% | 19.1% | 5.05% (active) | 0.582% (active) | 21.3% | 14.3%
5 | Cn1c(N)c(N=Cc2ccccc2)c(=O)n(C)c1=O | 108% | 102% | 114% | 107% | 103% | 92.8% | 104% | 115%
6 | COc1ccc(C2C=C(c3ccc(Cl)c(Cl)c3)N=C3SC(C)=CN32)cc1 (stereo unspecified) | 68.3% | 89.9% | 90.6% | 91.4% | 47.1% | 14.4% | 108% | 81.6%
7 | CCCCCCCCCCN=C(c1ccc(N(C)C)cc1)c1ccc(N(C)C)cc1 | 20.7% | 38.1% | -14.2% (active) | 16.8% | 11.9% | 15.3% | 52.6% | 
8 | CCc1ccc(Nc2cc(C)nc3nc(C)nn23)cc1 | -68.3% (active) | 40.7% | -97.2% (active) | -68.9% (active) | -92% (active) | -90.7% (active) | -69.8% (active) | 3.49% (active)
9 | N=C(N)c1ccc(-c2ccc(-c3cccs3)s2)nc1 | 43% | 91% | 44.5% | 22.4% | 17.8% | 18.5% | -52.7% (active) | 
10 | N#C/C(=C/c1cc([N+](=O)[O-])ccc1Cl)C(N)=O | 90.4% | 96.8% | 71.5% | 46.6% | 57.3% | 10% (active) | 106% | 
11 | CCOC(=O)Nc1ccc2c(c1)C(=O)N(CC)c1ccccc1O2 | 73.4% | 26.2% | -17.1% (active) | 32.7% | 14.2% | 9.54% (active) | 18.2% | 14.7%
12 | COc1cc(-c2cc(-c3cc(OC)c(OC)c(OC)c3)nc3nc(N)[nH]c(=O)c23)ccc1Oc1ccnc2cc(Cl)ccc12 | 30.3% | 34.9% | -57.6% (active) | 19.6% | 17.4% | 16.1% | 56.9% | 13.5%
13 | Cc1ccc2oc(=O)cc(/C(=C3/C=CC=N3)c3ccc[nH]3)c2c1 | -1.91% (active) | -11.4% (active) | -24.8% (active) | 20.9% | 7.32% (active) | 1.45% (active) | -17% (active) | -17.6% (active)
14 | COc1ccc(C2CC(c3ccc(-c4ccccc4)cc3)=NN2c2ccc(S(N)(=O)=O)cc2)cc1 (stereo unspecified) | 52.5% | 98.5% | 76% | 81.1% | 58.6% | 56.7% | 58.2% | 37.5%
15 | C=CCNCCCN1C(=O)c2ccc3c4c(ccc(c24)C1=O)C(=O)N(CCCNCC=C)C3=O | -48.6% (active) | -82% (active) | -79% (active) | -54.1% (active) | -64.8% (active) | -16% (active) | -85.9% (active) | 
16 | O=C(c1ccccc1)C(Sc1ccccc1)c1ccccc1 (stereo unspecified) | 90.8% | 92.9% | 107% | 57.8% | 94% | 55.8% | 87.8% | 
17 | COc1cc(-c2nc3ccc(C)cc3[nH]2)ccc1OCC(=O)N=Nc1c(O)[nH]c2ccccc12 | -61.2% (active) | 18.9% | -52.6% (active) | -62.9% (active) | -73.4% (active) | -82.7% (active) | -91.2% (active) | -79.4% (active)

Row | SMILES | growth (T-47D breast) | growth (BT-549 breast) | growth (MDA-MB-435 melanoma) | growth (SW-620 colon) | growth (MCF7 breast) | growth (HCT-116 colon) | growth (HCC-2998 colon) | growth (KM12 colon)
18 | CCOC(=O)C1=C(Nc2ccc(OC)cc2)C(N)=NC1=N | 47.5% | 56.2% | -43.1% (active) | 25.2% | 13.7% | 34.5% | 81% | 30.2%
19 | C[C@@H]1C(=O)N(C[C@H](Cc2ccccc2)NC(=O)OCc2ccccc2)[C@]1(Cc1ccccc1)C(=O)OCc1ccccc1 | 7.82% (active) | 62.9% | 52% | 52.6% | 35% | 32.3% | 71% | 26.6%
20 | N=C(N)c1ccc(-c2ccc(-c3ccccc3)s2)s1 | -66.9% (active) | 88.9% | -83.3% (active) | -71.1% (active) | -71.5% (active) | -62% (active) | -80.8% (active) | 
21 | Nc1nc2c(ncn2C2OC3COP(=O)(O)OC4C(COP(=O)(O)OC2C3O)OC(n2cnc3c(N)ncnc32)C4O)c(=O)[nH]1 (stereo unspecified) | 84.4% | 90% | 105% | 107% | 109% | 94% | 99.3% | 104%
22 | Cc1ccc2nc(-c3ccc(OCC(=O)N=Nc4c(O)[nH]c5ccccc45)cc3)[nH]c2c1 | 38.4% | 109% | 64.3% | 6.51% (active) | -24.7% (active) | -20.5% (active) | 59.7% | 1.59% (active)
23 | O=S(=O)(NC1c2ccccc2Oc2ccccc21)c1cc(Cl)ccc1Cl | 74.1% | 91.1% | 105% | 87.5% | 91.9% | 90.4% | 99.1% | 
24 | O=C(O)c1ccccc1C(=O)c1cccc2c(F)cccc12 | 94.5% | 103% | 112% | 106% | 93.5% | 103% | 105% | 111%
25 | COc1cccc(C(=O)NNc2nc(N3CCN(C4CCCCC4)CC3)nc(N3CCN(C(c4ccccc4)c4ccccc4)CC3)n2)c1 | 29% | 55.5% | 35% | 39% | 11.2% | 19% | 42% | 23.6%
26 | CNC(=O)c1cc(Oc2ccc(NC(=O)Nc3ccc(Cl)c(OC(C)C)c3)c(F)c2)ccn1 | 9.9% (active) | 75.1% | 43.2% | 68.2% | 31% | 30.4% | 66.7% | 
27 | O=C(CCc1ccccc1)N1CCN(C(=O)CCc2ccccc2)CC1 | 108% | 105% | 106% | 109% | 95.7% | 99.6% | 109% | 
28 | CC(=O)c1ccc(NCn2nc(-c3ccc(Cl)cc3)oc2=S)cc1 | 80% | 99.1% | 105% | 104% | 95.7% | 93.3% | 99.7% | 93.1%
29 | Cc1cc(C)c(C(=O)OC(C)CNC2CCCCC2)c(C)c1 (stereo unspecified) | 100% | 92.4% | 90.8% | 100% | 97.8% | 86.3% | 103% | 
30 | O=C(NCCCl)c1cc(Cl)cc(Cl)c1 | 93.6% | 105% | 99.9% | 112% | 96.2% | 110% | 102% | 
31 | CCN(CC)c1ccc(/C=C/C2=[N+](C)c3ccccc3C2(C)C)c(C)c1 | -0.932% (active) | -13.2% (active) | -13.7% (active) | 18.7% | 3.87% (active) | 5.94% (active) | 23.3% | 
32 | Cc1ccc(C2C=C(c3ccc(Cl)cc3)N=C3SC=CN32)c(Br)c1 (stereo unspecified) | 56.8% | 61.1% | 47.1% | 53.9% | 21.5% | 5.04% (active) | 91.4% | 78.5%
33 | C#C[C@]1(O)CC[C@H]2[C@@H]3CC[C@H]4CC(F)(F)CC[C@]4(C)[C@H]3CC[C@@]21C | 64.7% | 58.6% | 84% | 87.9% | 88.9% | 76.6% | 112% | 87.2%
